# Values joined by “and” are separate entries in the source; they are usually repeats but may differ in a detail not shown here. Equal values may be shown once. Results filed as inconclusive are left out. Entries that show only a call come without a potency. The source holds several records for some structures; these can differ, active in one and inactive in another. Active and inactive are the calls of the source. Unless noted, the call rests on the fitted dose curve; in most records, active means well fitted curve in the direction sought with a large enough effect in the repeat runs; inconclusive means weak or mixed curves; inactive means no such curve, though single readings can be large; an effect the other way counts as inactive or inconclusive.
# Key:
# [1] = qHTS assay to identify small molecule agonists of the hypoxia (HIF-1) signaling pathway (AID 1224846; active means well fitted activation curve with a large enough effect in the signal ratio in the repeat runs, not every such curve was filed as active; the % refers to the signal ratio)
# Summary of the method: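 HRE-bla ME-180 beta-lactamase reporter cells in medium with 0.5% dialyzed FBS, pre-incubated 5 h then exposed to compounds 17 h at 37C, 5% CO2; reporter induction read with CCF4-AM FRET substrate.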
# [2] = qHTS assay to identify small molecule agonists of H2AX - cell viability counter screen (AID 1224847; calls by dose curve; further: potency means the concentration at half of the fitted maximal effect; nearly all actives have a fitted effect of over 30% in size)
# Summary of the method: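 Quantitative HTS viability measurement: CHO-K1 wild-type cells in serum (10% FBS) medium, short 3 hr drug exposure at 37C with 0.76% DMSO, CellTiter-Glo luminescent detection.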
# [3] = qHTS assay to identify small molecule antagonists of the estrogen related receptor (ERR) signaling pathway from Tox21 library (AID 1224848); further: potency means the concentration at half of the fitted maximal effect; nearly all actives have a fitted effect of over 50% in size
# Summary of the method: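 Screening used an ERR reporter line supplied by NTP, exposed for 18 h at 37 C to library compounds delivered in DMSO. Signal was luciferase luminescence developed with ONE-Glo at room temperature for 30 min.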
# [4] = qHTS assay to identify small molecule agonists of the estrogen related receptor (ERR) signaling pathway from Tox21 library (AID 1224849; calls by dose curve; further: nearly all actives have a fitted effect of over 15% in size); settings: ERR reporter cell line, ONE-Glo luciferase, 18 h
# Summary of the method: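 ERR reporter cells (NTP line) pre-incubated 6 hours at 37 C, then exposed to compounds for 18 hours at 37 C. ONE-Glo luciferase luminescence was read after 30 minutes at room temperature.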
# [5] = qHTS RealTime-Glo MT Cell Viability Assay in HepG2 cells - 24 hour (AID 1224867); further: nearly all actives have a fitted effect of over 50% in size
# Summary of the method: (§1)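 Compound treatment began 5 h after plating HepG2 cells (600/well) with NanoLuc luciferase and prosubstrate. Plates stayed at 37 C for 40 h; luminescence was captured at six time points, 0 h through 40 h.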
# [6] = qHTS RealTime-Glo MT Cell Viability Assay in HEK293 cells - 32 hour (AID 1224868); further: nearly all actives have a fitted effect of over 50% in size; further: potency means the concentration at half of the fitted maximal effect
# Summary of the method: (§2)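 Quantitative high-throughput screen of the Tox21 10K library in HEK293: cells and RealTime-Glo reagents plated together, compound added at 5 h, luminescence monitored through 40 h at 37 C.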
# [7] = A CellTox Green Cytotoxicity Assay to monitor cytotoxicity in HEK293 cells - 0 hour (AID 1224869); further: nearly all actives have a fitted effect of over 50% in size
# Summary of the method: (§3)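 HEK293 cells, 600/well, were preincubated 5 hours and then exposed to compounds at 37 C for up to 40 hours. A cell-impermeant cyanine dye staining dead-cell DNA was read by fluorescence at 0, 8, 16, 24, 32 and 40 h time points.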
# [8] = qHTS RealTime-Glo MT Cell Viability Assay in HepG2 cells - 40 hour (AID 1224870); further: nearly all actives have a fitted effect of over 50% in size; further: potency means the concentration at half of the fitted maximal effect
# Summary of the method: (§4)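 HepG2 cells mixed with RealTime-Glo MT reagents (NanoLuc plus cell-permeant prosubstrate) were seeded at 600 cells/well, incubated 5 h at 37 C/5% CO2, then pinned with compounds in DMSO; nonlytic luminescence tracked viability during 40 h treatment.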
# [9] = A CellTox Green Cytotoxicity Assay to monitor cytotoxicity in HEK293 cells - 40 hour (AID 1224871); further: nearly all actives have a fitted effect of over 45% in size; further: potency means the concentration at half of the fitted maximal effect
# Summary of the method: as §3
# [10] = qHTS RealTime-Glo MT Cell Viability Assay in HEK293 cells - 16 hour (AID 1224872); further: nearly all actives have a fitted effect of over 50% in size; further: potency means the concentration at half of the fitted maximal effect
# Summary of the method: as §2
# [11] = qHTS RealTime-Glo MT Cell Viability Assay in HepG2 cells - 8 hour (AID 1224873); further: nearly all actives have a fitted effect of over 55% in size
# Summary of the method: as §4
# [12] = qHTS RealTime-Glo MT Cell Viability Assay in HEK293 cells - 40 hour (AID 1224874); settings: RealTime-Glo luminescence; max response: stronger effect = lower value; further: nearly all actives have a fitted effect of over 50% in size; further: potency means the concentration at half of the fitted maximal effect
# Summary of the method: (§5)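 600 cells/well were plated with the nonlytic NanoLuc/prosubstrate reagent, pre-incubated 5 h, then given 23 nL of compound in DMSO. Incubation at 37 C for 40 h, with luminescence from viable-cell-reduced substrate read repeatedly from 0 h.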
# [13] = A CellTox Green Cytotoxicity Assay to monitor cytotoxicity in HEK293 cells - 24 hour (AID 1224875); further: nearly all actives have a fitted effect of over 45% in size
# Summary of the method: as §3
# [14] = A CellTox Green Cytotoxicity Assay to monitor cytotoxicity in HepG2 cells - 16 hour (AID 1224876); further: nearly all actives have a fitted effect of over 45% in size; further: potency means the concentration at half of the fitted maximal effect
# Summary of the method: (§6)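 HepG2 cells, 600/well, preincubated 5 h with CellTox Green dye, then exposed to Tox21 compounds in DMSO at 37 C for up to 40 h. Dead-cell DNA fluorescence read at the indicated time point.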
# [15] = qHTS RealTime-Glo MT Cell Viability Assay in HepG2 cells - 32 hour (AID 1224877); further: nearly all actives have a fitted effect of over 55% in size; further: potency means the concentration at half of the fitted maximal effect
# Summary of the method: as §1
# [16] = A CellTox Green Cytotoxicity Assay to monitor cytotoxicity in HepG2 cells - 24 hour (AID 1224878); further: nearly all actives have a fitted effect of over 45% in size; further: potency means the concentration at half of the fitted maximal effect
# Summary of the method: as §6
# [17] = A CellTox Green Cytotoxicity Assay to monitor cytotoxicity in HEK293 cells - 32 hour (AID 1224881); further: nearly all actives have a fitted effect of over 40% in size; further: potency means the concentration at half of the fitted maximal effect
# Summary of the method: as §3
# [18] = A CellTox Green Cytotoxicity Assay to monitor cytotoxicity in HepG2 cells - 40 hour (AID 1224879); further: nearly all actives have a fitted effect of over 40% in size; further: potency means the concentration at half of the fitted maximal effect
# Summary of the method: as §6
# [19] = qHTS RealTime-Glo MT Cell Viability Assay in HEK293 cells - 0 hour (AID 1224880)
# Summary of the method: as §5
# [20] = qHTS assay to identify small molecule agonists of H2AX (AID 1224845; active means well fitted activation curve with a large enough effect in the signal ratio in the repeat runs, not every such curve was filed as active; the % refers to the signal ratio; further: potency means the concentration at half of the fitted maximal effect)
# Summary of the method: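 Wild-type CHO-K1 cells plated overnight, then exposed 3 hr at 37C to compounds at 15 concentrations (0.76% DMSO). Lysed, then HTRF anti-pH2AX(S139)-cryptate/anti-H2AX-d2 detection after 24 hr at room temperature; emissions 665 and 620 nm.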
# [21] = at 92.4 µM (top of the series) unless noted
compound,measurement,setting,value
CCc1cc(Cc2cc(CC)c(N)c(CC)c2)cc(CC)c1N,Potency,[1],inactive
same,Potency,[2],89.8 µM (active)
same,Potency,[3],27.3 µM (active)
same,"activity change, positive = activation",[4]; [21],-60.8% (inactive)
same,Potency,[5],inactive
same,Potency,[6],38.9 µM (active)
same,Potency,[7],inactive
same,Potency,[8],inactive
same,Potency,[9],inactive
same,Potency,[10],24.5 µM (active)
same,Potency,[11],inactive
same,Potency,[12],27.5 µM (active)
same,Potency,[13],inactive
same,Potency,[14],inactive
same,Potency,[15],inactive
same,Potency,[16],inactive
same,Potency,[17],inactive
CCOC(=O)c1nc(C(Cl)(Cl)Cl)n(-c2ccc(Cl)cc2Cl)n1,Potency,[1],inactive
same,Potency,[3],61.1 µM (active)
same,"activity change, positive = activation",[4]; [21],-43.4% (inactive)
same,Potency,[6],inactive
same,Potency,[7],inactive
same,Potency,[8],inactive
same,Potency,[9],inactive
same,Potency,[10],inactive
same,max response,[12],-11.5% (inactive)
same,Potency,[13],inactive
same,Potency,[14],inactive
same,Potency,[16],inactive
same,Potency,[18],inactive
same,Potency,[19],inactive
same,Potency,[17],inactive
Cc1cc2c(cc1C(F)(F)F)N(C(=O)Nc1ccc(Oc3cccnc3C)nc1)CC2,Potency,[1],inactive
same,Potency,[2],45.7 µM (active)
same,Potency,[3],4.93 µM (active)
same,"activity change, positive = activation",[4]; [21],-42.2% (inactive)
same,Potency,[5],inactive
same,Potency,[6],4.97 µM (active)
same,Potency,[7],inactive
same,Potency,[8],inactive
same,Potency,[9],inactive
same,Potency,[11],inactive
same,Potency,[12],5.58 µM (active)
same,Potency,[13],inactive
same,Potency,[14],inactive
same,Potency,[19],inactive
same,Potency,[17],inactive
Nc1c2ccccc2nc2ccccc12,Potency,[20],88.6 µM (active)
same,Potency,[3],2.69 µM (active)
same,"activity change, positive = activation",[4]; at 42.5 µM (top of the series),-23% (inactive)
same,"activity change, positive = activation",[4]; at 92.4 µM (top of the series),-63.6% (inactive)
same,Potency,[6],7.66 µM (active) and 2.39 µM (active)
same,Potency,[7],inactive
same,Potency,[8],24.2 µM (active) and 13.4 µM (active)
same,Potency,[9],24.2 µM (active)
same,Potency,[10],19.2 µM (active)
same,Potency,[12],4.83 µM (active) and 2.39 µM (active)
same,Potency,[14],inactive and 13.4 µM (active)
same,Potency,[15],24.2 µM (active) and 10.7 µM (active)
same,Potency,[16],10.7 µM (active)
same,Potency,[18],10.8 µM (active) and 10.7 µM (active)
same,Potency,[19],inactive
same,Potency,[17],43.1 µM (active)
CC1(C)CCC(C)(C)c2cc(C(=O)Nc3ccc(C(=O)O)cc3)ccc21,Potency,[1],inactive
same,"activity change, positive = activation",[4]; [21],-24.2% (inactive)
same,Potency,[5],inactive
same,Potency,[6],inactive
same,Potency,[7],inactive
same,Potency,[8],inactive
same,Potency,[10],inactive
same,Potency,[11],inactive
same,max response,[12],-14.6% (inactive)
same,Potency,[15],inactive
O=Cc1cc(O)ccc1Br,Potency,[20],inactive
same,Potency,[5],inactive
same,Potency,[7],inactive
same,Potency,[8],inactive
same,Potency,[11],inactive
same,Potency,[14],inactive
same,Potency,[15],inactive
same,Potency,[19],inactive

# From PubChem BioAssay (Tox21)
